Results: the supplement of paper PMC10127200
Where a name gives a salt, the structure may show the parent alone.

Experiments:
Assay in all cases: Euclidean distance of Cell Painting phenotypic profile (signed KS, 77 features) to DMSO centroid (dimensionless distance); 5 or 10 uM (library dependent); higher = stronger phenotypic change vs DMSO (phenoactivity)
Conditions in all cases: 48 h
[1] = system: 786-O
How it was run: (§1)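 Phenoactivity is computed as Euclidean distance to the median vehicle profile. The profiles, drawn from 77 Harmony features scored as signed Kolmogorov-Smirnov statistics versus same-plate vehicle wells, were corrected for plate position, correlation-weighted and replicate-averaged at the top dose. Stained cells were imaged confocally at 20X (9 fields/well) after 48 h with library compounds at 10 or 5 uM, 0.1% DMSO final, in five cancer lines and a healthy fibroblast line.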

[2] = system: A549
How it was run: as §1

[3] = system: DU145
How it was run: as §1

[4] = system: FB
How it was run: as §1

[5] = system: HEPG2
How it was run: as §1

[6] = system: OVCAR4
How it was run: as §1

| Compound | Euclidean distance [1] | Euclidean distance [2] | Euclidean distance [3] | Euclidean distance [4] | Euclidean distance [5] | Euclidean distance [6] |
| --- | --- | --- | --- | --- | --- | --- |
| O=C(O)COC(=O)Cc1ccccc1Nc1c(Cl)cccc1Cl [Aceclofenac] | 1.26 | 0.455 | 1.1 | 0.795 | 0.607 | 0.86 |
| Cc1ccc(F)c(NC(=O)Nc2ccc(-c3cccc4[nH]nc(N)c34)cc2)c1 [Linifanib (ABT-869)] | 1.23 | 2.53 | 1.64 | 1.81 | 4.87 | 1.29 |
| Cc1cnc(CNC(=O)c2c(=O)c3ccc(N4CCCN(C)CC4)nc3n3c2sc2ccccc23)cn1 | 2.93 | 3.26 | 2.7 | 3.86 | 2.18 | 3.31 |
| Cn1c(=O)cc(N2CCC[C@@H](N)C2)n(Cc2cc(F)ccc2C#N)c1=O [Trelagliptin succinate] | 0.808 | 1.21 | 1.04 | 1.06 | 0.54 | 1.49 |
| CO/N=C(\C(=O)N[C@@H]1C(=O)N2C(C(=O)O)=C(CSc3nc(=O)c(O)nn3C)CS[C@H]12)c1csc(N)n1 [Ceftriaxone Sodium Trihydrate] | 1.01 | 0.779 | 1.23 | 0.836 | 0.792 | 0.926 |
| CCCCC(=O)N(Cc1ccc(-c2ccccc2-c2nn[nH]n2)cc1)C(C(=O)O)C(C)C.CCOC(=O)C(C)CC(Cc1ccc(-c2ccccc2)cc1)NC(=O)CCC(=O)O (stereo not drawn) [Sacubitril/valsartan (LCZ696)] | 0.856 | 0.709 | 1.24 | 1.04 | 0.622 | 1.01 |
| C/C=C(/C)C(=O)O[C@H]1[C@H](OC(C)=O)[C@@]2(CO)C(CC1(C)C)C1=CCC3[C@@]4(C)CCC(O[C@@H]5O[C@H](C(=O)O)[C@@H](O[C@@H]6O[C@H](CO)[C@@H](O)[C@H](O)[C@H]6O)[C@H](O)[C@H]5O[C@@H]5O[C@H](CO)[C@@H](O)[C@H](O)[C@H]5O)[C@](C)(CO)C4CC[C@@]3(C)[C@]1(C)C[C@H]2O.C/C=C(\C)C(=O)O[C@H]1[C@H](OC(C)=O)[C@@]2(CO)C(CC1(C)C)C1=CCC3[C@@]4(C)CCC(O[C@@H]5O[C@H](C(=O)O)[C@@H](O[C@@H]6O[C@H](CO)[C@@H](O)[C@H](O)[C@H]6O)[C@H](O)[C@H]5O[C@@H]5O[C@H](CO)[C@@H](O)[C@H](O)[C@H]5O)[C@](C)(CO)C4CC[C@@]3(C)[C@]1(C)C[C@H]2O (stereo partly drawn) [Escin] | 1.14 | 0.784 | 0.972 | 1.18 | 0.678 | 1.24 |
| CC(C)NC[C@@H](O)COc1ccc(CC(N)=O)cc1 [(R)-(+)-Atenolol HCl] | 0.631 | 0.523 | 0.486 | 0.716 | 0.626 | 0.511 |
| C=CC(=O)N1C[C@H](Nc2ncnc3[nH]ccc23)CC[C@@H]1C | 1.27 | 0.386 | 1.09 | 0.936 | 0.582 | 0.786 |
| CC1OC2(CS1)CN1CCC2CC1 (stereo not drawn) [Cevimeline] | 1.52 | 1.3 | 0.896 | 1.55 | 0.72 | 1.48 |
| NC(=O)c1cnc2[nH]ccc2c1N[C@@H]1[C@@H]2CC3C[C@H]1C[C@@](O)(C3)C2 | 2.3 | 2 | 1.41 | 3.39 | 1.42 | 2.08 |
| CC(C)NC[C@H](O)COc1ccc(CCOCC2CC2)cc1 [Levobetaxolol HCl] | 1.03 | 0.954 | 0.622 | 0.99 | 0.412 | 0.877 |
| CC[C@@H](CO)NCCN[C@@H](CC)CO [Ethambutol 2HCl] | 1.58 | 0.663 | 1.06 | 0.73 | 0.465 | 1.38 |
| NC(=NCCCCCCN=C(N)N=C(N)Nc1ccc(Cl)cc1)N=C(N)Nc1ccc(Cl)cc1 [Chlorhexidine?2HCl] | 2.98 | 3.13 | 2.18 | 1.67 | 2.59 | 2.56 |
| Cc1c(-c2ccc(O)cc2)n(Cc2ccc(OCCN3CCCCCC3)cc2)c2ccc(O)cc12 [Bazedoxifene HCl] | 5.12 | 4.91 | 3.42 | 4.82 | 4.62 | 4.32 |
| CCOC(=O)c1ccc(C#Cc2ccc3c(c2)C(C)(C)CCS3)nc1 [Tazarotene] | 1.01 | 1.14 | 0.728 | 2.31 | 0.556 | 1.27 |
| C[C@@](Cc1ccc(O)c(O)c1)(NN)C(=O)O [Carbidopa] | 1.38 | 1.06 | 0.985 | 1.1 | 0.878 | 1.05 |
| NC(N)=Nc1nc(CSCC/C(N)=N/S(N)(=O)=O)cs1 [Famotidine] | 1.72 | 0.931 | 1.5 | 1.11 | 2.27 | 1.1 |
| O=C(NC[C@H]1CN(c2ccc(N3CCOCC3=O)cc2)C(=O)O1)c1ccc(Cl)s1 [Rivaroxaban] | 1.33 | 1.15 | 0.946 | 0.949 | 0.52 | 1.51 |

| Compound | Euclidean distance [1] | Euclidean distance [2] | Euclidean distance [3] | Euclidean distance [4] | Euclidean distance [5] | Euclidean distance [6] |
| --- | --- | --- | --- | --- | --- | --- |
| COCC(=O)Nc1cc(Sc2ccccc2)ccc1N=C(NC(=O)OC)NC(=O)OC [Febantel] | 0.969 | 0.892 | 0.944 | 1.06 | 1.09 | 1.15 |
| Nc1ncc2ncn(CC3(OCP(=O)(O)O)CC3)c2n1 [Besifovir] | 1.03 | 0.329 | 1.01 | 1.2 | 0.716 | 0.915 |
| O=C(O)CNC(=O)c1ncc(-c2cccc(Cl)c2)cc1O [Vadadustat] | 1.08 | 1.97 | 2.71 | 1.67 | 0.8 | 2.35 |
| O=C(Nc1ccc([N+](=O)[O-])cc1Cl)c1cc(Cl)ccc1O [Niclosamide] | 2.27 | 2.95 | 2.1 | 3.12 | 0.819 | 2.45 |
| Cc1ccc2c(c1)C(=O)C1(O)CCN(c3ccccc3)C1=N2 (single isomer, unassigned; (-)) [(-)-Blebbistatin] | 1.29 | 1.46 | 1.36 | 1.03 | 1.13 | 1.46 |
| COC(=O)N[C@H](C(=O)N[C@@H](Cc1ccccc1)[C@@H](O)CN(Cc1ccc(-c2ccccn2)cc1)NC(=O)[C@@H](NC(=O)OC)C(C)(C)C)C(C)(C)C [Atazanavir Sulfate] | 1.01 | 0.58 | 0.637 | 0.614 | 0.837 | 1.55 |
| CCOC(=O)[C@H](CCc1ccccc1)N[C@@H](C)C(=O)N1[C@H](C(=O)O)C[C@@H]2CCC[C@@H]21 [Ramipril] | 1.25 | 0.735 | 0.891 | 1.1 | 1.89 | 1.21 |
| O=C(Nc1ccncc1)c1cc([N+](=O)[O-])ccc1Cl | 1.2 | 0.794 | 2.19 | 0.879 | 1.09 | 2.04 |
| O=C(c1ccc(F)cc1)C1CCN(CCn2c(=O)[nH]c3ccccc3c2=O)CC1 [Ketanserin] | 1.44 | 0.68 | 0.898 | 0.767 | 0.883 | 1.08 |
| CCN(CC)C(=O)[C@@]1(c2ccccc2)C[C@H]1CN [Levomilnacipran Hydrochloride] | 0.986 | 0.786 | 1.17 | 1.23 | 0.649 | 0.997 |
| CC(C)(Sc1cc(C(C)(C)C)c(O)c(C(C)(C)C)c1)Sc1cc(C(C)(C)C)c(O)c(C(C)(C)C)c1 [Probucol] | 0.793 | 0.681 | 0.734 | 0.921 | 1.07 | 1.14 |
| CN1CC2c3ccccc3Oc3ccc(Cl)cc3C2C1 (stereo not drawn) [Asenapine maleate] | 1.69 | 0.991 | 2.6 | 1.59 | 1.28 | 1.51 |
| CC[C@H](CO)Nc1nc(NCc2ccccc2)c2ncn(C(C)C)c2n1 [Roscovitine (Seliciclib.CYC202)] | 2.13 | 2.16 | 1.28 | 1.32 | 1.82 | 1.84 |
| O=C(O)CC[C@H]1CC[C@@](c2cc(F)ccc2F)(S(=O)(=O)c2ccc(Cl)cc2)CC1 | 1.76 | 1.71 | 0.876 | 1.8 | 1.76 | 1.58 |
| C[C@@H]1C[C@H]2[C@@H]3CCC4=CC(=O)C=C[C@]4(C)[C@@]3(F)[C@@H](O)C[C@]2(C)[C@@]1(O)C(=O)COP(=O)(O)O [Dexamethasone Sodium Phosphate] | 1.79 | 2.25 | 2.22 | 1.44 | 0.744 | 2.38 |
| C[C@@H]1[C@H](O)[C@@H](C)/C=C/C=C/C=C/C=C/C=C/C=C/C=C/[C@H](O[C@@H]2O[C@H](C)[C@@H](O)[C@H](N)[C@@H]2O)C[C@@H]2O[C@](O)(C[C@@H](O)C[C@@H](O)[C@H](O)CC[C@@H](O)C[C@@H](O)CC(=O)O[C@H]1C)C[C@H](O)[C@H]2C(=O)O [Amphotericin B] | 1.91 | 1.67 | 1.91 | 3.03 | 1.43 | 1.93 |
| NC(=O)c1ccc(I)c([N+](=O)[O-])c1 [Iniparib (BSI-201)] | 1.06 | 0.758 | 1.44 | 1.31 | 0.803 | 1.14 |
| c1ccc2c(CCNc3ccc(Nc4ccncc4)cc3)c[nH]c2c1 | 2.61 | 2.76 | 1.77 | 2.87 | 2.65 | 3.75 |
| CS(=O)(=O)CCNCc1ccc(-c2ccc3ncnc(Nc4ccc(OCc5cccc(F)c5)c(Cl)c4)c3c2)o1 [Lapatinib ditosylate monohydrate] | 4.93 | 3.12 | 2.25 | 2.59 | 3.3 | 3.37 |
